This note sets out measurements from PubChem BioAssay AID720517 (National Center for Advancing Translational Sciences (NCATS), 2013).

Records with an inconclusive call do not appear. Unmarked numbers belong to inactive results. Calls come from the whole dose curve; as a rule, active = well fitted activation curve with a large enough effect; inconclusive = small, poorly fitted or top-dose-only effect; inactive = flat fitted curve, though single readings scatter.

A short description of this test: qHTS for Inhibitors of Cell Surface uPA Generation: FP59 Counterscreen for Cherry-picked Compounds. Note: 0% is about no effect. The settings on record: FP59 anthrax toxin cytotoxicity counterscreen, cells; series mostly up to 115 µM; activity (protection from FP59): at the top concentration. A general note: Quantitative high-throughput screening tests each substance at several concentrations.
Consider `CCOc1ccccc1C(=O)NC1CCN(CC(=O)Nc2cc(OC)ccc2OC)CC1`, for which the “activity (protection from FP59)” value is -0.0735%.
`CCOc1ccc(/C=N/NC(=S)Nc2c(C)cccc2C)cc1`: the “activity (protection from FP59)” value is -1.17%.
In the case of `O=C(OCC(=O)N1CCOCC1)c1c(Cl)ccc(Cl)c1Cl`, the “activity (protection from FP59)” value is -1.43%.
With `O=C1c2ccccc2[C@@H]2C[C@H](NC34CC5CC(CC(C5)C3)C4)[C@@H](O)CCN12`, the “activity (protection from FP59)” value is -1.36%.
As for `COCCN(CCOC)c1nc(-c2ccc(C)cc2)nc2ccccc12`, the “activity (protection from FP59)” value was -1.31%.
Take `COc1ccc(C)cc1NC(=O)CSCc1cc(=O)n2c(C)csc2n1`: the “activity (protection from FP59)” value is -1.12%.
Under `O=C(CSC1=NS(=O)(=O)c2ccccc2N1)Nc1nccs1` stands -1.26%; under `O=C(NCCN1CCOCC1)c1ccc2c(c1)N(Cc1ccc(Cl)cc1)CCS2`, -1.33%; under `O=C(Nc1ccc(S(=O)(=O)N2CCOCC2)cc1)c1cc(-c2ccccc2O)n[nH]1`, -1.42%.
With `CCn1nc(C)c(CNC(=O)C2CCC(=O)N(CCc3ccc(OC)cc3)C2)c1C` (stereo unspecified), the “activity (protection from FP59)” value was -1.23%.
Consider `O=S(=O)(c1ccc2nc(N3CCN(c4ccccc4)CC3)ccc2c1)N1CCCCC1`, for which the “activity (protection from FP59)” value was -1.27%.
Under `Cc1ccccc1OCCC(=O)NNC(=O)c1ccccc1F` stands -1.31%; under `CCCc1nc2c(=O)n(C)c(=O)[nH]c2n1CCC`, -1.11%; under `CCC(NC(=S)NCc1ccc(F)cc1)c1ccccc1` (stereo unspecified), 3.04%.
In the case of `COc1ccccc1C(=O)NCc1ccccc1`, the “activity (protection from FP59)” value was -1.46%.
For the compound `Cc1nc2nc(C)c(NS(=O)(=O)c3ccc(Cl)cc3)c(=O)n2[nH]1`, the “activity (protection from FP59)” value was -1.36%.
On to `COc1ccc(C[C@@H]2OC3(C=CC(=O)C=C3)O[C@H]2Cc2ccc(OC)cc2)cc1`, for which the “activity (protection from FP59)” value is -1.61%.
`CC1(C)Oc2ccc3ccc(=O)oc3c2[C@@H](O)[C@H]1O`: the “activity (protection from FP59)” value was -1.51%.
Turning to `Cc1ccc(-c2nc(CS(=O)(=O)CC(=O)NCc3cccc(F)c3)c(C)o2)cc1`, the “activity (protection from FP59)” value is -1.37%.
For the compound `O=C(C[n+]1ccccc1)Nc1ccccc1C(F)(F)F`, the “activity (protection from FP59)” value was -1.29%.
As to `COc1cccc(NC(=O)CSc2nc3ncc(Br)cc3[nH]2)c1`, the “activity (protection from FP59)” value was -1.32%.
